Data on two sequences can be found in article PMC7862700, “An all-to-all approach to the identification of sequence-specific readers for epigenetic DNA modifications on cytosine”.

Common to all, as to assay: DAPPL (digital affinity profiling via proximity ligation, sequencing); 10 mM Tris-HCl pH 7.5, 50 mM NaCl, 1 mM DTT, 4% glycerol, room temperature, 30 min; GST-TFs on glutathione beads, 16-mer random dsDNA library, 0.1% formaldehyde crosslink after washing; high values mean tight binding
Details in all cases: protein: recombinant; tags: N-terminal GST; dsDNA, one strand shown

One test deals with T1, FLI1 (Homo sapiens, UniProt Q01543 1-452).
T1 sequence: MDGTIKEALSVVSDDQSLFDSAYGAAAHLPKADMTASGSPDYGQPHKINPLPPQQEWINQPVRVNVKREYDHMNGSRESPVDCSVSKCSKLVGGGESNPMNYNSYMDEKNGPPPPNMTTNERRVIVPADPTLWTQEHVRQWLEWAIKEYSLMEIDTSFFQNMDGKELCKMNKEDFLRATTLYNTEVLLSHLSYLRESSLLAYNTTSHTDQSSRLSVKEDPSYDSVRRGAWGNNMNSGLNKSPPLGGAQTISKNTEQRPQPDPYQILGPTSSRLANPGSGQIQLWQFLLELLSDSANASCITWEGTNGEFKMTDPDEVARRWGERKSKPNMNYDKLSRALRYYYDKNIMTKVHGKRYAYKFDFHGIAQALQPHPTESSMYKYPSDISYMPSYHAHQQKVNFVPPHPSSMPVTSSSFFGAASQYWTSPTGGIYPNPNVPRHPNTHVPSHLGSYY
In short, it runs like this: (§1)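 Sequencing on an Illumina NextSeq500 followed washing, crosslinking with 0.1% formaldehyde, proximity ligation (BsaI/T4 ligase, 1 h, 37 °C) and PCR amplification of pools that had been incubated for 30 min at room temperature with 200 nmole of a random double-stranded 16-mer DNA library in Tris/NaCl/DTT/glycerol buffer. Each pool held DNA-barcoded human transcription factors, expressed in yeast as GST fusions and captured on glutathione beads, plus a tag-only sample. Binding signal is a hexamer's read frequency for a factor divided by its frequency in the tag-only sample.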

Another test concerns the target T2, ELK1 (Homo sapiens, UniProt P19419 1-428).
T2 sequence: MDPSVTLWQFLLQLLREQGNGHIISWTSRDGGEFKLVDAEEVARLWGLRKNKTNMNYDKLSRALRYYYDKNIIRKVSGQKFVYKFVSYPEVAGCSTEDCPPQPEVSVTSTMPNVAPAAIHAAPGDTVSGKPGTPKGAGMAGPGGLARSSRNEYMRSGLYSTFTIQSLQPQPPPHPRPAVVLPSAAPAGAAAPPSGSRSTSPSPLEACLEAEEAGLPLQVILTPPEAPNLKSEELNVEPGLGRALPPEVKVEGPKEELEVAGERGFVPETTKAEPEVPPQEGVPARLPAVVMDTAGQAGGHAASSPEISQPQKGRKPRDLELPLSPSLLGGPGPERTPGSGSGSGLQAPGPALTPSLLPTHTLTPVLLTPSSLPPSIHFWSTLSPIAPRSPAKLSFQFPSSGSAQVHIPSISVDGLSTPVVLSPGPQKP
In a few lines:
as §1

The target of a further test is T3, GABPA (Homo sapiens, UniProt Q06546 1-454).
T3 sequence: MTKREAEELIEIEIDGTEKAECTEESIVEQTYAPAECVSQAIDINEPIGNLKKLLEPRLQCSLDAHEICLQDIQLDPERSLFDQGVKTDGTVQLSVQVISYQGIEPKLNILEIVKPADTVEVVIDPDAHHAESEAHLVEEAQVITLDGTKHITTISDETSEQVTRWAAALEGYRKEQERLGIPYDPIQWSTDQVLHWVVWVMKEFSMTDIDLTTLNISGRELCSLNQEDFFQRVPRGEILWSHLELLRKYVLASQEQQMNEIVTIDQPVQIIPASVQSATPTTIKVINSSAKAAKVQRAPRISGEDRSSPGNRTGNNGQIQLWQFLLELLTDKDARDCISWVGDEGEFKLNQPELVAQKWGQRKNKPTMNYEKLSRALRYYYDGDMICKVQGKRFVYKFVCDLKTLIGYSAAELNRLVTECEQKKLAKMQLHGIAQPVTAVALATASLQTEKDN
In a few lines:
as §1

Another test addresses T4, ERG (Homo sapiens, UniProt P11308 1-479).
T4 sequence: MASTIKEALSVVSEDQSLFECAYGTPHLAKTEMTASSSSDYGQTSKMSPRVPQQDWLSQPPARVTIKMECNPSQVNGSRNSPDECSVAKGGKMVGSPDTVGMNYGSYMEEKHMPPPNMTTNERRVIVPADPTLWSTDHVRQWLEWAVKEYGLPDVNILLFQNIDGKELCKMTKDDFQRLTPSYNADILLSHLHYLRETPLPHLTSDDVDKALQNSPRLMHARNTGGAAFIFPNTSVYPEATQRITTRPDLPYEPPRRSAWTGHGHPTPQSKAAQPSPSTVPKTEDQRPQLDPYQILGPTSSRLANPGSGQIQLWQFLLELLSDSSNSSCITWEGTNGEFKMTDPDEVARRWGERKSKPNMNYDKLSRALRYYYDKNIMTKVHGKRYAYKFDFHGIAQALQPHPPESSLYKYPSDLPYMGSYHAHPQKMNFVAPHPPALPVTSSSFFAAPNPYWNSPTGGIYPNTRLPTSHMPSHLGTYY
In a few lines: as §1

The target in a further test is ELF1 (Homo sapiens, UniProt P32519 1-619). In a few lines:
as §1

The target of another test is T5, EHF (Homo sapiens, UniProt Q9NZC4 1-300).
T5 sequence: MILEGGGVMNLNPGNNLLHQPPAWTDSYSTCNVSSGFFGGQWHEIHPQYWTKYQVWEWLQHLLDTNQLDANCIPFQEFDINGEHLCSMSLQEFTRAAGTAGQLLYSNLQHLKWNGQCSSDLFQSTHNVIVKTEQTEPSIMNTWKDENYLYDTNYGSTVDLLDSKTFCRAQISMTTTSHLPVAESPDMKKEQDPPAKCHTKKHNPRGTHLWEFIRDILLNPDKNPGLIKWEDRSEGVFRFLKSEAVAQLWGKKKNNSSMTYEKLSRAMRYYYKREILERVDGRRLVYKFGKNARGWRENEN
In short, it runs like this:
as §1

For the next test, the target named is SPI1 (Homo sapiens, UniProt P17947 1-270). In a few lines:
as §1

Another test addresses T6, ELK3 (Homo sapiens, UniProt P41970 1-407).
T6 sequence: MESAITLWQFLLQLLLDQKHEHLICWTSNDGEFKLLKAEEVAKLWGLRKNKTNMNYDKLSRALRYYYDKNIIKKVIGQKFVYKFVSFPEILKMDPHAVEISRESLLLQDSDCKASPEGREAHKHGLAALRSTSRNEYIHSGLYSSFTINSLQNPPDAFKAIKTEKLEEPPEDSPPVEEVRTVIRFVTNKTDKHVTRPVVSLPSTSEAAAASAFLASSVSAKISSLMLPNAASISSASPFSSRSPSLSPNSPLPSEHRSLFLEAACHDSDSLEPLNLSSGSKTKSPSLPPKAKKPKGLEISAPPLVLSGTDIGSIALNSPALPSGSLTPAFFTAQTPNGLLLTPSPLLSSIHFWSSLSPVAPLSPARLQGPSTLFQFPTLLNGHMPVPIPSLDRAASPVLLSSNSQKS
In a few lines: as §1

In another test the target is T7, FEV (Homo sapiens, UniProt Q99581 1-238).
T7 sequence: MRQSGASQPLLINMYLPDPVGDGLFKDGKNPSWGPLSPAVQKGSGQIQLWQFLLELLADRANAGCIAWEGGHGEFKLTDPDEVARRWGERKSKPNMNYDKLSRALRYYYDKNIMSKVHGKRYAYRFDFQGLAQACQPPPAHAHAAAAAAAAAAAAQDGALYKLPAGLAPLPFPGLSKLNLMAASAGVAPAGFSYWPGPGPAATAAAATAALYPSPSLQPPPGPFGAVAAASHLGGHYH
In a few lines: as §1

For the next test, the target named is ETV5 (Homo sapiens, UniProt P41161 1-510). In short, it runs like this:
as §1

The target of the next test is T8, SPIC (Homo sapiens, UniProt Q8N5J4 1-248).
T8 sequence: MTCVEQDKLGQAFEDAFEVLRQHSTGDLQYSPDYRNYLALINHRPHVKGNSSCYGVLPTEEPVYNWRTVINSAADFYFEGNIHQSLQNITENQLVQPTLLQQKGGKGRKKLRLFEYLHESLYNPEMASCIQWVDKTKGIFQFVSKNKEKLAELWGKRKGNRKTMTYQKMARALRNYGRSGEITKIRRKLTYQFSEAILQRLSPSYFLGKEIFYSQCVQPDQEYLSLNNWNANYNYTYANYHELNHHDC
In short, it runs like this: as §1

A further test deals with ELF4 (Homo sapiens, UniProt Q99607 1-663). In short, it runs like this:
as §1

For the next test, the target named is T9, ELK4 (Homo sapiens, UniProt P28324-2 1-405).
T9 sequence: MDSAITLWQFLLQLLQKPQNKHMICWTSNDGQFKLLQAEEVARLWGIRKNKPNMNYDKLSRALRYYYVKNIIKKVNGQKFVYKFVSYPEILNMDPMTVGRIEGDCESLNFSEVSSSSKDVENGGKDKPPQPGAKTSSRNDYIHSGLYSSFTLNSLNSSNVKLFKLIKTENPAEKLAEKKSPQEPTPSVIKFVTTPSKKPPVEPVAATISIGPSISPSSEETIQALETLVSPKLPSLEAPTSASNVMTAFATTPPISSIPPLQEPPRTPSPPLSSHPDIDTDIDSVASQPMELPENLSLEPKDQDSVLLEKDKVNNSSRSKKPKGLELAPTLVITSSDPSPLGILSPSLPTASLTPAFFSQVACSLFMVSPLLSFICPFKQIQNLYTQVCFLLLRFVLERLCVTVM
In short, it runs like this: as §1

A further test has as its target T10, ETV2 (Homo sapiens, UniProt O00321 1-342).
T10 sequence: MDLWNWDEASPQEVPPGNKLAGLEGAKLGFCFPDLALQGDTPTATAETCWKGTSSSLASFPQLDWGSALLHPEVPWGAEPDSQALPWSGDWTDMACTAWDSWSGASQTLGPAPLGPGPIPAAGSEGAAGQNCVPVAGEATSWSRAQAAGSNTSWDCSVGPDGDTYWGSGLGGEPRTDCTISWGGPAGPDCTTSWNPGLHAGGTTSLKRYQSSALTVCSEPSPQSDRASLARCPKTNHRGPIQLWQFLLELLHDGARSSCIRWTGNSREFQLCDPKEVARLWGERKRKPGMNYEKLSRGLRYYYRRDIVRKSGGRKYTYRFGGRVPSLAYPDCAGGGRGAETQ
In short, it runs like this: as §1

The target in a further test is T11, ELF3 (Homo sapiens, UniProt P78545 1-371).
T11 sequence: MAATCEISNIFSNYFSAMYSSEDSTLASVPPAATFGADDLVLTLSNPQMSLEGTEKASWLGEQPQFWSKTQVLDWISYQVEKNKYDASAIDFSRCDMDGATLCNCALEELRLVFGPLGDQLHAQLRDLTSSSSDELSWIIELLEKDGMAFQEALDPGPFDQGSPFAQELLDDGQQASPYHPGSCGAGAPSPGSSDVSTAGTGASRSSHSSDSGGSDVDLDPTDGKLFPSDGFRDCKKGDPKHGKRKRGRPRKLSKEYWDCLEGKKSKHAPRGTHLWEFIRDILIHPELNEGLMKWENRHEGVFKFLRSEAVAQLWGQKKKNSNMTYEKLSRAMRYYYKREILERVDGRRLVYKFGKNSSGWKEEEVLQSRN
In short, it runs like this: as §1

For another test, the target named is ETV1 (Homo sapiens, UniProt P50549 1-477). In a few lines: as §1
Chain of ETV1 (P50549 whole entry): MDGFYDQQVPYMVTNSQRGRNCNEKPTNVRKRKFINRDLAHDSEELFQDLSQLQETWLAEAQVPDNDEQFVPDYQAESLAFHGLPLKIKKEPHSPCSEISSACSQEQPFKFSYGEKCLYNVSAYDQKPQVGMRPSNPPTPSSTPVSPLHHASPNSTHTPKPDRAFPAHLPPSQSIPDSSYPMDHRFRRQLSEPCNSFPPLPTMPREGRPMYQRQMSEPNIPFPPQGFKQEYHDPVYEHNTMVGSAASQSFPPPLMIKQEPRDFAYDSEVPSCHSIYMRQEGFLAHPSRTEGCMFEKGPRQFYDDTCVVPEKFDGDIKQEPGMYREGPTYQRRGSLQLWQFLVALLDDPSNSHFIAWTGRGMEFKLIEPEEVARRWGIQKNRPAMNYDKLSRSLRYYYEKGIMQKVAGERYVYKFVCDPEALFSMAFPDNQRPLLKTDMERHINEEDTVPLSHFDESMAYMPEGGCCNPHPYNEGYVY
The target of the next test is SPIB (Homo sapiens, UniProt Q01892 1-262). In short, it runs like this: as §1
Chain of SPIB (Q01892 whole entry): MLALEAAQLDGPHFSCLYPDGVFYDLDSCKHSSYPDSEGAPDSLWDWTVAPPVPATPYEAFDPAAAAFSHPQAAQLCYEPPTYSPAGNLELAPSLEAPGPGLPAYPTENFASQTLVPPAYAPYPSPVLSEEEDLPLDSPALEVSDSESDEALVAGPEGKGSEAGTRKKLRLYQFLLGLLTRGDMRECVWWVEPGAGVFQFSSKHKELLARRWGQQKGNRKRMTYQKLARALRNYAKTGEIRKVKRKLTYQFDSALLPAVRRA

Chain of ETV5 (P41161 whole entry): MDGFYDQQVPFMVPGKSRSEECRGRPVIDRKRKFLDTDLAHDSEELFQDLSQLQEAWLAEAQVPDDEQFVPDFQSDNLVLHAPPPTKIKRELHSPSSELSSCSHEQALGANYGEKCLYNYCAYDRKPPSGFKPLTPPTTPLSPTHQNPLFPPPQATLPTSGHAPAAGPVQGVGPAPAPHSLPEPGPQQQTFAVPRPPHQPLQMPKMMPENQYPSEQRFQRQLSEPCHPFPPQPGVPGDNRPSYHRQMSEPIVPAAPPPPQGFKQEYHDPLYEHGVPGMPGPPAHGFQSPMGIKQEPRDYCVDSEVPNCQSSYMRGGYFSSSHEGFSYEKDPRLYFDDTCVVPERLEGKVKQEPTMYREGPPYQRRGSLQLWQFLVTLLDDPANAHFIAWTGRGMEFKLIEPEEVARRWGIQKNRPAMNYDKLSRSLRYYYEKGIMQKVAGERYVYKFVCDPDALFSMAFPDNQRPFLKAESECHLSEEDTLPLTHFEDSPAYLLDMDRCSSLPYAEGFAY
Chain of ELF4 (Q99607 whole entry): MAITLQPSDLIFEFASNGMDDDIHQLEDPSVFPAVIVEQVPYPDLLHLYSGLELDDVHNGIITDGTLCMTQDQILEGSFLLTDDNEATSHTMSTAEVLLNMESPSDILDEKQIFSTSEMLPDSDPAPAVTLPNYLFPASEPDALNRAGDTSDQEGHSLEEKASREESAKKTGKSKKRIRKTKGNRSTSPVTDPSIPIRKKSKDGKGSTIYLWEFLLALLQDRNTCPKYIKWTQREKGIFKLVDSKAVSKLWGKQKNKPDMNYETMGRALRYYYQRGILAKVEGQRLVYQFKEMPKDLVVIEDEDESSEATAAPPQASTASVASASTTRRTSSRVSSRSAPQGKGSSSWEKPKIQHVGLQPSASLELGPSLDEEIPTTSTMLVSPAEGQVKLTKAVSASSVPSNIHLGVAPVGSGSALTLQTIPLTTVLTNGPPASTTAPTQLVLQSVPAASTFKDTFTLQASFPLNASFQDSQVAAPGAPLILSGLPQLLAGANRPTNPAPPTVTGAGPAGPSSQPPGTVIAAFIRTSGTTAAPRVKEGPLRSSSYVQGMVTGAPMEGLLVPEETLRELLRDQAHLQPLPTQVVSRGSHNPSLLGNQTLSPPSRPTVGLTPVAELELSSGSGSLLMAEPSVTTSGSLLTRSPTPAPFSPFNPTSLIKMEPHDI
Chain of ELF1 (P32519 whole entry): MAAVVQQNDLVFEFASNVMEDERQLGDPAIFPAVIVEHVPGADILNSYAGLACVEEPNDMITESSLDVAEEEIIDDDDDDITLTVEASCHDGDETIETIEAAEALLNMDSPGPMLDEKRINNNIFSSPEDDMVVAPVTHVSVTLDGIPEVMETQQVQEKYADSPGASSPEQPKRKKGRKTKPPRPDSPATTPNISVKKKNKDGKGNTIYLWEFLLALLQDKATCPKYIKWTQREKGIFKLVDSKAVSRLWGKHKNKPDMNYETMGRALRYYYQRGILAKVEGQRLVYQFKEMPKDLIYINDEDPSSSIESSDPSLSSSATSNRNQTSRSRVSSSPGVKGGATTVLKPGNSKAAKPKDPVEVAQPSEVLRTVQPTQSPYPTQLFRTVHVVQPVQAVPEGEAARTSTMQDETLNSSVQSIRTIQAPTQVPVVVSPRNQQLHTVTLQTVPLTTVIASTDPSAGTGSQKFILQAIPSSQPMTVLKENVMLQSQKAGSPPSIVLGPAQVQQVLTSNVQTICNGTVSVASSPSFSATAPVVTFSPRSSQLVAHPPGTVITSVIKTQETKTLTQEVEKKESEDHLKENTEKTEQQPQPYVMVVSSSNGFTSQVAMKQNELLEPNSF

Take GATAGC: the binding signal with FLI1 was 1.11 fold enrichment (6-mer frequency, TF over GST control); with ELK1 it was 1.1 fold enrichment (6-mer frequency, TF over GST control); with GABPA, 1.13 fold enrichment (6-mer frequency, TF over GST control); with ERG, 1.02 fold enrichment (6-mer frequency, TF over GST control); in the test with ELF1, 1.02 fold enrichment (6-mer frequency, TF over GST control); with EHF it was 1.1 fold enrichment (6-mer frequency, TF over GST control). In addition, the binding signal with SPI1 is 1.05 fold enrichment (6-mer frequency, TF over GST control); with ELK3, 1.1 fold enrichment (6-mer frequency, TF over GST control); in the test with FEV, 1.07 fold enrichment (6-mer frequency, TF over GST control); with ETV5, 1.04 fold enrichment (6-mer frequency, TF over GST control); with SPIC it was 1.07 fold enrichment (6-mer frequency, TF over GST control); in the test with ELF4, 1.06 fold enrichment (6-mer frequency, TF over GST control). The binding signal is 1.03 fold enrichment (6-mer frequency, TF over GST control) with ELK4; 1.18 fold enrichment (6-mer frequency, TF over GST control) with ETV2; 1.08 fold enrichment (6-mer frequency, TF over GST control) with ELF3; 1.02 fold enrichment (6-mer frequency, TF over GST control) in the test with ETV1.
For the sequence GGCCCT, the binding signal was 1.09 fold enrichment (6-mer frequency, TF over GST control) with FLI1; 1.08 fold enrichment (6-mer frequency, TF over GST control) with ELK1; 1.11 fold enrichment (6-mer frequency, TF over GST control) in the test with GABPA; 1.1 fold enrichment (6-mer frequency, TF over GST control) in the test with ERG; 1 fold enrichment (6-mer frequency, TF over GST control) with ELF1; 1.15 fold enrichment (6-mer frequency, TF over GST control) with SPIB. Also, the binding signal was 1.04 fold enrichment (6-mer frequency, TF over GST control) with ETV5; 1.11 fold enrichment (6-mer frequency, TF over GST control) in the test with SPIC; 1.06 fold enrichment (6-mer frequency, TF over GST control) with ELF4; 1.06 fold enrichment (6-mer frequency, TF over GST control) with ELK4; 1.14 fold enrichment (6-mer frequency, TF over GST control) with ETV2; 1.11 fold enrichment (6-mer frequency, TF over GST control) in the test with ELF3.
